# Assay results from PubChem BioAssay (NCATS).
# Several values for one entry are separate records, joined by “and”; a condition that tells them apart may be missing. Equal values may be shown once. Inconclusive results are not listed. Where a call stands in place of a potency, no number is given. Some structures have more than one record in an assay (separate samples or runs), and their calls can disagree. Activity calls are given as the source filed them. Unless noted, calls come from the whole dose curve; as a rule, active = well fitted curve in the direction sought with a large enough effect; inconclusive = small, poorly fitted or top-dose-only effect, or another doubt; inactive = no such curve, though single readings can be large; an effect the other way counts as inactive or inconclusive.
# Experiments:
# NIH3T3 = experiment: qHTS assay to identify novel small-molecules to repurpose for Merkel cell carcinoma treatment (AID 1296009); conditions: MCC and control cell lines, CellTiter-Glo viability, 72 h; note: nearly all actives have a fitted effect of over 60% in size; note: potency is the fitted concentration of half-maximal effect
# Summary of the method: (§1)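 CellTiter-Glo luminescence after 72 hr compound exposure at 37 degree celsius gave cell viability. Libraries NPC and MIPE were run as 8- and 11-point dose responses; RLUs normalized to DMSO (negative) and no-cell (cytotoxicity) controls.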
# UISO = experiment: as above; conditions: MCC and control cell lines, CellTiter-Glo viability, 72 h; series mostly up to 46 µM
# Summary of the method: as §1
# WaGa = experiment: as above; conditions: MCC and control cell lines, CellTiter-Glo viability, 72 h; series mostly up to 46 µM
# Summary of the method: as §1
# C33A = experiment: Primary qHTS to identify gynecologic anti-cancer compounds using libraries of approved drugs and bioactive compounds (AID 1345084); conditions: Gynecologic cancer cell panel viability, ATPlite luminescence, 48 h; series mostly up to 57.5 µM; note: nearly all actives have a fitted effect of over 55% in size; note: potency is the fitted concentration of half-maximal effect
# Summary of the method: (§2)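 Cytotoxicity screen measuring ATP content by luciferase luminescence. Each compound is applied at five concentrations for 48 h at 37 C with 5% CO2.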
# CAOV3 = experiment: as above; conditions: Gynecologic cancer cell panel viability, ATPlite luminescence, 48 h; series mostly up to 57.5 µM
# Summary of the method: as §2
# CASKI = experiment: as above; conditions: Gynecologic cancer cell panel viability, ATPlite luminescence, 48 h; series mostly up to 57.5 µM
# Summary of the method: as §2
# Es-2 = experiment: as above; conditions: Gynecologic cancer cell panel viability, ATPlite luminescence, 48 h; series mostly up to 57.5 µM
# Summary of the method: as §2
# HeLa = experiment: as above; conditions: Gynecologic cancer cell panel viability, ATPlite luminescence, 48 h; series mostly up to 57.5 µM
# Summary of the method: as §2
# Hek293T = experiment: as above; conditions: Gynecologic cancer cell panel viability, ATPlite luminescence, 48 h, control line for the selectivity index; series mostly up to 57.5 µM
# Summary of the method: as §2
# JEG-3 = experiment: as above; conditions: Gynecologic cancer cell panel viability, ATPlite luminescence, 48 h; series mostly up to 57.5 µM
# Summary of the method: as §2
# OV90 = experiment: as above; conditions: Gynecologic cancer cell panel viability, ATPlite luminescence, 48 h; series mostly up to 57.5 µM
# Summary of the method: as §2
# PA-1 = experiment: as above; conditions: Gynecologic cancer cell panel viability, ATPlite luminescence, 48 h; series mostly up to 57.5 µM
# Summary of the method: as §2
# SKOV3 = experiment: as above; conditions: Gynecologic cancer cell panel viability, ATPlite luminescence, 48 h; series mostly up to 57.5 µM
# Summary of the method: as §2
# Tov-21-G = experiment: as above; conditions: Gynecologic cancer cell panel viability, ATPlite luminescence, 48 h; series mostly up to 57.5 µM
# Summary of the method: as §2
# Tov112D = experiment: as above; conditions: Gynecologic cancer cell panel viability, ATPlite luminescence, 48 h; series mostly up to 57.5 µM
# Summary of the method: as §2
# [1] = Drug repurposing screens with cells derived from glioblastoma tumor samples (AID 1345199); conditions: GBM patient neurospheres viability, ATP luminescence, 48 h; note: nearly all actives have a fitted effect of over 40% in size; note: potency is the fitted concentration of half-maximal effect
# Summary of the method: (§3)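 Primary testing used CD133+ neurospheres from four GBM patients, seven concentrations, 48 h exposure and ATP-based viability; confirmation added three slower-growing patient lines.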
# astro = experiment: as above; conditions: viability, ATP luminescence, 48 h; series mostly up to 45.9 µM
# Summary of the method: as §3
# [2] = biological target: Nuclear receptor subfamily 1 group I member 2 (Rattus norvegicus) (UniProt Q9R1A7); experiment: qHTS assay for small molecule activators of the rat pregnane X receptor (rPXR) signaling pathway (AID 651751; call rule not given here); conditions: rPXR reporter cells, luciferase (One-Glo), 24 h
# Chain of Nuclear receptor subfamily 1 group I member 2 (Rattus norvegicus) (Q9R1A7 whole entry, looked up): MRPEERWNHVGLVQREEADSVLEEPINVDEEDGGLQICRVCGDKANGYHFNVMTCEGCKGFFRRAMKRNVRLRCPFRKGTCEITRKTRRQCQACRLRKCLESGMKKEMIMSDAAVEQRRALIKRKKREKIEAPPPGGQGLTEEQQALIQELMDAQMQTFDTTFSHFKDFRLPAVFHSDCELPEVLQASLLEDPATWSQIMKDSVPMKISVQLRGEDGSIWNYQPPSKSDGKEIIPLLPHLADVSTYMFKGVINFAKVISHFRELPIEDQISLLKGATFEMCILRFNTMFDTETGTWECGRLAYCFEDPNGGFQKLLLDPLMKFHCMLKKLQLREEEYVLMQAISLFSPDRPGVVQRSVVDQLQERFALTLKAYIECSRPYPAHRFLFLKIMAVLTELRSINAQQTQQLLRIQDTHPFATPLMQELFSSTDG
# [3] = qHTS assay for small molecule activators of the human pregnane X receptor (PXR) signaling pathway (AID 720659; call rule not given here)
# [4] = at 44.8 µM (top of the series) unless noted
# [5] = at 45.9 µM (top of the series), tumour line B
# [6] = at 45.9 µM (top of the series), tumour line D
# [7] = at 46 µM (top of the series), tumour line A
# [8] = at 46.1 µM (top of the series), tumour line C
smiles,measurement,setting,value
CCc1ccc(CCOc2ccc(CC3SC(=O)NC3=O)cc2)nc1 (stereo not drawn),outcome,NIH3T3; [4],inactive
same,Potency,UISO,inactive
same,Potency,WaGa,inactive
same,Potency,C33A,inactive
same,Potency,CAOV3,inactive
same,Potency,CASKI,inactive
same,Potency,Es-2,inactive
same,Potency,HeLa,inactive
same,Potency,Hek293T,inactive
same,Potency,JEG-3,inactive
same,Potency,OV90,inactive
same,Potency,PA-1,inactive
same,Potency,SKOV3,inactive
same,Potency,Tov-21-G,inactive
same,Potency,Tov112D,inactive
same,"activity, negative = cell killing",[1]; [5],-10.3% (inactive)
same,"activity, negative = cell killing",[1]; [6],-17.6% (inactive)
CN[C@@H](C)C(=O)N[C@H]1CCCC[C@H]2CC[C@@H](C(=O)N[C@@H](c3ccccc3)c3cn(CCCCc4ccc(CCCCn5cc([C@@H](NC(=O)[C@@H]6CC[C@@H]7CCCC[C@H](NC(=O)[C@H](C)NC)C(=O)N76)c6ccccc6)nn5)cc4)nn3)N2C1=O,outcome,NIH3T3; [4],inactive
Cc1[nH]c(=O)c(C#N)cc1-c1ccc2nccn2c1,outcome,NIH3T3; [4],inactive
same,Potency,UISO,inactive
same,Potency,WaGa,inactive
same,Potency,C33A,inactive
same,Potency,CAOV3,inactive
same,Potency,CASKI,inactive
same,Potency,Es-2,inactive
same,Potency,HeLa,inactive
same,Potency,Hek293T,inactive
same,Potency,JEG-3,inactive
same,Potency,OV90,inactive
same,Potency,PA-1,inactive
same,Potency,SKOV3,inactive
same,Potency,Tov-21-G,inactive
same,Potency,Tov112D,inactive
same,"activity, negative = cell killing",[1]; [5],-4% (inactive)
same,"activity, negative = cell killing",[1]; [6],0.316% (inactive)
same,"activity, negative = cell killing",[1]; [7],-27% (inactive)
same,"activity, negative = cell killing",[1]; [8],-6.47% (inactive)
same,Potency,astro,inactive
O=C1CCC(N2C(=O)c3ccccc3C2=O)C(=O)N1 (stereo not drawn),outcome,NIH3T3; [4],inactive
same,Potency,UISO,inactive
same,Potency,WaGa,inactive
same,Potency,C33A,inactive
same,Potency,CAOV3,inactive
same,Potency,CASKI,inactive
same,Potency,Es-2,inactive
same,Potency,HeLa,inactive
same,Potency,Hek293T,inactive
same,Potency,JEG-3,inactive
same,Potency,OV90,inactive
same,Potency,PA-1,inactive
same,Potency,SKOV3,inactive
same,Potency,Tov-21-G,inactive
same,Potency,Tov112D,inactive
same,"activity, negative = cell killing",[1]; [5],-4.2% (inactive)
same,"activity, negative = cell killing",[1]; [6],-2.61% (inactive)
same,"activity, negative = cell killing",[1]; [7],-6.31% (inactive)
same,"activity, negative = cell killing",[1]; [8],3.21% (inactive)
same,Potency,astro,inactive
same,max response,[2],1.73% (inactive)
same,outcome,[3],inactive
CNC[C@H](O)c1cccc(O)c1,outcome,NIH3T3; [4],inactive
same,Potency,UISO,inactive
same,Potency,WaGa,inactive
same,Potency,C33A,inactive
same,Potency,CASKI,inactive
same,Potency,Es-2,inactive
same,Potency,HeLa,inactive
same,Potency,Hek293T,inactive
same,Potency,JEG-3,inactive
same,Potency,OV90,inactive
same,Potency,PA-1,inactive
same,Potency,SKOV3,inactive
same,Potency,Tov-21-G,inactive
same,Potency,Tov112D,inactive
same,"activity, negative = cell killing",[1]; [5],-2.77% (inactive)
same,"activity, negative = cell killing",[1]; [6],6.94% (inactive)
same,"activity, negative = cell killing",[1]; [8],-5.24% (inactive)
same,Potency,astro,inactive
same,max response,[2],1.25% (inactive)
same,outcome,[3],inactive
OCCC#Cc1nc(-c2ccc(F)cc2)c(-c2ccncc2)n1CCCc1ccccc1,outcome,NIH3T3; [4],inactive
same,Potency,UISO,inactive
O=C1CCc2cc(OCCCCc3nnnn3C3CCCCC3)ccc2N1,outcome,NIH3T3; [4],inactive
same,Potency,UISO,inactive
same,Potency,WaGa,inactive
same,Potency,C33A,inactive
same,Potency,CASKI,inactive
same,Potency,Es-2,inactive
same,Potency,HeLa,inactive
same,Potency,Hek293T,inactive
same,Potency,JEG-3,inactive
same,Potency,PA-1,inactive
same,Potency,SKOV3,inactive
same,Potency,Tov-21-G,inactive
same,Potency,Tov112D,inactive
same,"activity, negative = cell killing",[1]; [5],-16.9% (inactive)
same,"activity, negative = cell killing",[1]; [6],-10.7% (inactive)
same,"activity, negative = cell killing",[1]; [8],-10.2% (inactive)
same,Potency,astro,inactive
CCN(CC)CCCC(C)Nc1ccnc2cc(Cl)ccc12 (stereo not drawn),outcome,NIH3T3; at 9.27 µM (top of the series),inactive
same,outcome,NIH3T3; at 44.8 µM (top of the series),inactive
same,Potency,UISO,inactive
same,Potency,WaGa,inactive
same,Potency,C33A,inactive
same,"activity change, negative = cytotoxicity",CAOV3,-18.6% [at 11.6 µM] (inactive)
same,"activity change, negative = cytotoxicity",CASKI,-9.21% [at 11.6 µM] (inactive)
same,Potency,Es-2,inactive
same,Potency,HeLa,inactive
same,Potency,Hek293T,inactive
same,Potency,JEG-3,inactive
same,Potency,OV90,5.62 µM (active)
same,Potency,PA-1,inactive
same,Potency,SKOV3,inactive
same,Potency,Tov-21-G,inactive
same,Potency,Tov112D,inactive
same,"activity, negative = cell killing",[1]; [8],3.03% (inactive)
same,Potency,[1]; tumour line A,15.8 µM (active)
same,Potency,astro,inactive
O=C(Nc1nc2ccccc2n1CCN1CCOCC1)c1cccc([N+](=O)[O-])c1,outcome,NIH3T3; [4],inactive
same,Potency,UISO,inactive
CCCc1nc2c(C)cc(-c3nc4ccccc4n3C)cc2n1Cc1ccc(-c2ccccc2C(=O)O)cc1,outcome,NIH3T3; [4],inactive
same,Potency,UISO,inactive
same,Potency,WaGa,inactive
same,Potency,C33A,inactive
same,Potency,CAOV3,inactive
same,Potency,CASKI,inactive
same,Potency,Es-2,inactive
same,Potency,HeLa,inactive
same,Potency,Hek293T,inactive
same,Potency,JEG-3,inactive
same,Potency,OV90,inactive
same,Potency,PA-1,inactive
same,Potency,SKOV3,inactive
same,Potency,Tov-21-G,inactive
same,Potency,Tov112D,inactive
same,"activity, negative = cell killing",[1]; [5],-13.6% (inactive)
same,"activity, negative = cell killing",[1]; [6],-10.2% (inactive)
same,"activity, negative = cell killing",[1]; [7],-16.9% (inactive)
same,"activity, negative = cell killing",[1]; [8],-10.7% (inactive)
same,Potency,astro,inactive
NC(N)=NC(=O)c1nc(Cl)c(N)nc1N,outcome,NIH3T3; [4],inactive
same,Potency,UISO,inactive
same,Potency,WaGa,inactive and 29.9 µM (active)
same,Potency,C33A,inactive
same,Potency,CASKI,inactive
same,Potency,Es-2,inactive
same,Potency,HeLa,inactive
same,Potency,Hek293T,inactive
same,Potency,JEG-3,inactive
same,Potency,OV90,inactive
same,Potency,PA-1,inactive
same,Potency,SKOV3,inactive
same,Potency,Tov-21-G,inactive
same,Potency,Tov112D,inactive
same,"activity, negative = cell killing",[1]; [6],-15.1% (inactive)
same,"activity, negative = cell killing",[1]; [7],18.9% (inactive)
same,"activity, negative = cell killing",[1]; [8],-11.2% (inactive)
same,Potency,astro,inactive
same,outcome,[3],inactive
Cc1ccccc1C(C(=O)NC1CCCC1)N(C(=O)Cn1cnc2ccccc21)c1cccc(F)c1 (stereo not drawn),outcome,NIH3T3; [4],inactive
same,Potency,UISO,inactive
same,Potency,WaGa,inactive
CC(C=CC1=C(C)CCCC1(C)C)=CC=CC(C)=CC(=O)O,outcome,NIH3T3; [4],inactive
same,Potency,UISO,inactive
same,Potency,WaGa,inactive
CC(C)(C)NCC(O)c1ccc(O)c(CO)c1 (stereo not drawn),outcome,NIH3T3; [4],inactive
same,Potency,UISO,inactive
same,Potency,WaGa,inactive
same,Potency,C33A,inactive
same,Potency,CASKI,inactive
same,Potency,Es-2,inactive
same,Potency,HeLa,inactive
same,Potency,Hek293T,inactive
same,Potency,JEG-3,inactive
same,Potency,OV90,inactive
same,Potency,PA-1,inactive
same,Potency,Tov-21-G,inactive
same,Potency,Tov112D,inactive
same,"activity, negative = cell killing",[1]; [5],-3.69% (inactive)
same,"activity, negative = cell killing",[1]; [6],-16.6% (inactive)
same,"activity, negative = cell killing",[1]; [7],-18.1% (inactive)
same,"activity, negative = cell killing",[1]; [8],-6.46% (inactive)
same,Potency,astro,inactive
